Holding throughout (assay): DAPPL (digital affinity profiling via proximity ligation, sequencing); 10 mM Tris-HCl pH 7.5, 50 mM NaCl, 1 mM DTT, 4% glycerol, room temperature, 30 min; GST-TFs on glutathione beads, 16-mer random dsDNA library, 0.1% formaldehyde crosslink after washing; high values mean tight binding
The target in one test is T1, FLI1 (Homo sapiens, UniProt Q01543 1-452).
T1 sequence: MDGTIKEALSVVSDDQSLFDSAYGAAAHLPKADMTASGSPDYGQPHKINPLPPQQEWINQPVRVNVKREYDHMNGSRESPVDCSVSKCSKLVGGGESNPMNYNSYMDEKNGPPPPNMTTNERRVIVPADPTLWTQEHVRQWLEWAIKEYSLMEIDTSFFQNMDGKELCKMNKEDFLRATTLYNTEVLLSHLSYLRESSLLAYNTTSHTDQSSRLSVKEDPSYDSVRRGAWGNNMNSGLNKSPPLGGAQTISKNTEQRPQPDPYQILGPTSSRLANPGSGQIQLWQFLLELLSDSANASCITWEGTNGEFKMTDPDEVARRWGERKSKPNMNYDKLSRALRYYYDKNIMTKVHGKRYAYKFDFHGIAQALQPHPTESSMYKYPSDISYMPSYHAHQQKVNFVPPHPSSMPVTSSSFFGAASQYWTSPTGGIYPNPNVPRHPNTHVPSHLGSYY
Conditions: protein: recombinant; tags: N-terminal GST; dsDNA, one strand shown. Summed up:
(§1)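 In yeast, human transcription factors were expressed with a GST fusion, then pulled down on glutathione beads and given DNA barcodes. Pooled with a tag-only sample, they were exposed to 200 nmole of a 16-mer random double-stranded DNA library (Tris/NaCl/DTT/glycerol buffer, room temperature, 30 min), washed, crosslinked with 0.1% formaldehyde, proximity-ligated using BsaI/T4 ligase for 1 h at 37 °C, PCR-amplified and read on an Illumina NextSeq500. Each hexamer's frequency of reads for a factor, divided by the matching frequency for the tag-only sample, gives the binding signal.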

The next test concerns the target T2, ELK1 (Homo sapiens, UniProt P19419 1-428).
T2 sequence: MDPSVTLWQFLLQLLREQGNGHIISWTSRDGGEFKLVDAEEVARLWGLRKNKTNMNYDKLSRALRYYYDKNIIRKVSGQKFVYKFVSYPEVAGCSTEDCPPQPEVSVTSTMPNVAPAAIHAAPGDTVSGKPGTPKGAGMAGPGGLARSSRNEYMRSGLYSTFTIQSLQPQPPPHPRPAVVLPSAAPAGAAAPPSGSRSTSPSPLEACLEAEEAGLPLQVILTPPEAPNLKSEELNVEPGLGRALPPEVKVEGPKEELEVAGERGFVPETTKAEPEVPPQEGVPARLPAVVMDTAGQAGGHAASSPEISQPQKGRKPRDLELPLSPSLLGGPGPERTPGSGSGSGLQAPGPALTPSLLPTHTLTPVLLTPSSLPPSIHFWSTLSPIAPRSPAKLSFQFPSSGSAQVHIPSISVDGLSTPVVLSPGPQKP
Conditions: protein: recombinant; tags: N-terminal GST; dsDNA, one strand shown. An outline of the steps:
as §1

For the next test, the target named is T3, GABPA (Homo sapiens, UniProt Q06546 1-454).
T3 sequence: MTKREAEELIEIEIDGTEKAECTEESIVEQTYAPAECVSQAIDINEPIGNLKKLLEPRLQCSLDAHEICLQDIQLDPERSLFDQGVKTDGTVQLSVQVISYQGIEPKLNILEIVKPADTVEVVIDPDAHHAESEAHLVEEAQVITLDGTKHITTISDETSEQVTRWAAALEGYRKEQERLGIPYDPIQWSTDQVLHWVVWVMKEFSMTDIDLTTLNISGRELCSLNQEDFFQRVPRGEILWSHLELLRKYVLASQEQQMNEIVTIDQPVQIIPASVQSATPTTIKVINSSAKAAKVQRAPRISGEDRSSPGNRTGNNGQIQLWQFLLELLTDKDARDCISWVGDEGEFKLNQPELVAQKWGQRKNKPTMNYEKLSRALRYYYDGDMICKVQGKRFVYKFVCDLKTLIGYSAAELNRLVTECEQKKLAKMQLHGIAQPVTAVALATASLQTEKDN
Conditions: protein: recombinant; tags: N-terminal GST; dsDNA, one strand shown. Summed up:
as §1

For a further test, the target named is T4, ERG (Homo sapiens, UniProt P11308 1-479).
T4 sequence: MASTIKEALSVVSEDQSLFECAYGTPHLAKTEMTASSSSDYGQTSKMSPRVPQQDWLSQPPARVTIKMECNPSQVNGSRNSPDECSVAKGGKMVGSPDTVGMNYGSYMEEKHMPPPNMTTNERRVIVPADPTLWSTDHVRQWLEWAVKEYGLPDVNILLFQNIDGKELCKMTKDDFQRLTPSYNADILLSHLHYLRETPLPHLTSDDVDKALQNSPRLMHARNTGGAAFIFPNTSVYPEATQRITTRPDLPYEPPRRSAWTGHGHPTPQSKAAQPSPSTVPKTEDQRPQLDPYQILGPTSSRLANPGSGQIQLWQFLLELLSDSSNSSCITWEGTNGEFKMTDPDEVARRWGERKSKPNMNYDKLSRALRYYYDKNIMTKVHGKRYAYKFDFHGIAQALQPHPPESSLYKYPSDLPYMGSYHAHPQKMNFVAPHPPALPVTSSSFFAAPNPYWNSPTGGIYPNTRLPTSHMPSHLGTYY
As to conditions: protein: recombinant; tags: N-terminal GST; dsDNA, one strand shown. Summed up:
as §1

Another test deals with ELF1 (Homo sapiens, UniProt P32519 1-619). Conditions: protein: recombinant; tags: N-terminal GST; dsDNA, one strand shown. An outline of the steps: as §1
Chain of ELF1 (P32519 whole entry): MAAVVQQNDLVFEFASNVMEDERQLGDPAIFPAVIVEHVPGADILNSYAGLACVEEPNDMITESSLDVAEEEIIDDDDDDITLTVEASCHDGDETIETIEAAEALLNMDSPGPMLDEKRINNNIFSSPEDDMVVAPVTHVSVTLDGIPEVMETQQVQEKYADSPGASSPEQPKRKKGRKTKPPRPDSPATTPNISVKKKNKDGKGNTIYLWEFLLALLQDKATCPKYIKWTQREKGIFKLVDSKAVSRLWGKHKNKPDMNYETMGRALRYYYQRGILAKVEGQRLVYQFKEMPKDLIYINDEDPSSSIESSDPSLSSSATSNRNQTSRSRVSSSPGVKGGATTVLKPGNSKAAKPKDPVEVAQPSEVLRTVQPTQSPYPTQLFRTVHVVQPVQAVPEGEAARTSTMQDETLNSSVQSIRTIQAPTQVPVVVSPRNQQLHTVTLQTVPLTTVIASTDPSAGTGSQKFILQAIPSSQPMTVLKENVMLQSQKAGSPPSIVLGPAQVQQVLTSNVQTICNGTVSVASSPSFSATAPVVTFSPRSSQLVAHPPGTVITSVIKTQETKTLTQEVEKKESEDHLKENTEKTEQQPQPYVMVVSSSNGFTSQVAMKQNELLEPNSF
In the next test the target is T5, EHF (Homo sapiens, UniProt Q9NZC4 1-300).
T5 sequence: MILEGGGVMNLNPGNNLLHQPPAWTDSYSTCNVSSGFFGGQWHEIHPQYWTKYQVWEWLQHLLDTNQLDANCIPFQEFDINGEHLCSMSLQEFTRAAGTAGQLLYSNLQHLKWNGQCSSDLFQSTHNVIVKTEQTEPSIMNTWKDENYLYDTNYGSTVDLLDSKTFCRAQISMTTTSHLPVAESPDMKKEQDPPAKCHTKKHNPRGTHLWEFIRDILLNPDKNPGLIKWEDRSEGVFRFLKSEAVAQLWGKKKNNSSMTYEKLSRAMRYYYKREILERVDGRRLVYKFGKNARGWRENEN
Conditions: protein: recombinant; tags: N-terminal GST; dsDNA, one strand shown. An outline of the steps: as §1

A further test addresses SPI1 (Homo sapiens, UniProt P17947 1-270). Conditions: protein: recombinant; tags: N-terminal GST; dsDNA, one strand shown. An outline of the steps: as §1
A further test deals with SPIB (Homo sapiens, UniProt Q01892 1-262). Conditions: protein: recombinant; tags: N-terminal GST; dsDNA, one strand shown. Summed up:
as §1

The next test deals with T6, ELK3 (Homo sapiens, UniProt P41970 1-407).
T6 sequence: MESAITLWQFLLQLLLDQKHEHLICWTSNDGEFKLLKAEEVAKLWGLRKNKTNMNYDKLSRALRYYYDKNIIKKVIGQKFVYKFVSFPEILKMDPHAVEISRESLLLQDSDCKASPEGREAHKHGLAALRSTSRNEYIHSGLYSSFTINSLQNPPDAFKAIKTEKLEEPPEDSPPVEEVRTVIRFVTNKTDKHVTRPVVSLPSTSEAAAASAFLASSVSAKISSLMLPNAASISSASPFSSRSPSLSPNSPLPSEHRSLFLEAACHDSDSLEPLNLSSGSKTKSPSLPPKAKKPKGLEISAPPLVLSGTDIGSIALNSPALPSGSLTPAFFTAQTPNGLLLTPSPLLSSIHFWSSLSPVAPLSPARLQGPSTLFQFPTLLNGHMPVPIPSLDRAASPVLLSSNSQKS
As to conditions: protein: recombinant; tags: N-terminal GST; dsDNA, one strand shown. An outline of the steps:
as §1

The next test has as its target T7, FEV (Homo sapiens, UniProt Q99581 1-238).
T7 sequence: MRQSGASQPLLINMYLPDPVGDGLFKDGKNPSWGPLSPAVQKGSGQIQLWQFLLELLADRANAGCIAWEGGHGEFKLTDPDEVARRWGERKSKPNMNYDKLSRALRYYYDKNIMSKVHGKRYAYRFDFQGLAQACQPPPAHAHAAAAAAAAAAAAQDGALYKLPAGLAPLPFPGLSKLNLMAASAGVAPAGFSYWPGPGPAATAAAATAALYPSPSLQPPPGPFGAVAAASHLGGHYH
Conditions: protein: recombinant; tags: N-terminal GST; dsDNA, one strand shown. An outline of the steps:
as §1

A further test has as its target ETV5 (Homo sapiens, UniProt P41161 1-510). Conditions: protein: recombinant; tags: N-terminal GST; dsDNA, one strand shown. Summed up: as §1
For the next test, the target named is HSF1 (Homo sapiens, UniProt Q00613 1-529). As to conditions: protein: recombinant; tags: N-terminal GST; chain copies: 3; dsDNA, one strand shown. Summed up: as §1
Chain of HSF1 (Q00613 whole entry): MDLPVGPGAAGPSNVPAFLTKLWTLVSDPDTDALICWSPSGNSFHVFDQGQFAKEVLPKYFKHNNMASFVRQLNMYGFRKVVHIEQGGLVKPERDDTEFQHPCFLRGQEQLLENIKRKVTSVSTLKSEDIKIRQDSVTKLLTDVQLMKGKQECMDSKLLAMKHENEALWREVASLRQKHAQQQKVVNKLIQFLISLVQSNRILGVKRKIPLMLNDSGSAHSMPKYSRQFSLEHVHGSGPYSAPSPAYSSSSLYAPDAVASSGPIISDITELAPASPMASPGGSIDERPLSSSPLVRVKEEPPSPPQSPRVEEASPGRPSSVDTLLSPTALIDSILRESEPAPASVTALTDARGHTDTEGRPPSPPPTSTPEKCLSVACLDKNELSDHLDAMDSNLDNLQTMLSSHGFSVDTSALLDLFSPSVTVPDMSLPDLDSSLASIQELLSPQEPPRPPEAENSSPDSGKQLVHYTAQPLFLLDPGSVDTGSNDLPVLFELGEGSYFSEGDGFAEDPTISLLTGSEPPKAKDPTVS
The next test deals with T8, SPIC (Homo sapiens, UniProt Q8N5J4 1-248).
T8 sequence: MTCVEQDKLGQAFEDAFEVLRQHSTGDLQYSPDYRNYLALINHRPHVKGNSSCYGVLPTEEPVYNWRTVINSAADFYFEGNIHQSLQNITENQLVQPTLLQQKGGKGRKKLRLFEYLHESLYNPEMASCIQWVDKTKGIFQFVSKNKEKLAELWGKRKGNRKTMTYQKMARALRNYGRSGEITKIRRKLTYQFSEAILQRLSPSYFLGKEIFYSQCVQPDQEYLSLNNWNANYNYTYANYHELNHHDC
As to conditions: protein: recombinant; tags: N-terminal GST; dsDNA, one strand shown. Summed up:
as §1

A further test deals with ELF4 (Homo sapiens, UniProt Q99607 1-663). Conditions: protein: recombinant; tags: N-terminal GST; dsDNA, one strand shown. Summed up:
as §1

Another test addresses T9, ELK4 (Homo sapiens, UniProt P28324-2 1-405).
T9 sequence: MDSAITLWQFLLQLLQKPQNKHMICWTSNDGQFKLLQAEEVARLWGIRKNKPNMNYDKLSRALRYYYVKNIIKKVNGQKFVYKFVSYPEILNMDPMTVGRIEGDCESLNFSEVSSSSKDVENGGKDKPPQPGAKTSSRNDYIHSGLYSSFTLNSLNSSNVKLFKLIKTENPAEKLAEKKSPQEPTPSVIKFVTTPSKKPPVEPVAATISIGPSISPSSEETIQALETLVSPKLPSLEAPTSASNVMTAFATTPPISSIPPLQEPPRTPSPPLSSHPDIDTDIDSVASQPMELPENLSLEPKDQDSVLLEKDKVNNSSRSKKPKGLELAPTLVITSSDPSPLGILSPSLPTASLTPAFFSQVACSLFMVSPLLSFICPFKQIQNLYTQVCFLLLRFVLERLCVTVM
Conditions: protein: recombinant; tags: N-terminal GST; dsDNA, one strand shown. An outline of the steps: as §1

The target of the next test is T10, ETV2 (Homo sapiens, UniProt O00321 1-342).
T10 sequence: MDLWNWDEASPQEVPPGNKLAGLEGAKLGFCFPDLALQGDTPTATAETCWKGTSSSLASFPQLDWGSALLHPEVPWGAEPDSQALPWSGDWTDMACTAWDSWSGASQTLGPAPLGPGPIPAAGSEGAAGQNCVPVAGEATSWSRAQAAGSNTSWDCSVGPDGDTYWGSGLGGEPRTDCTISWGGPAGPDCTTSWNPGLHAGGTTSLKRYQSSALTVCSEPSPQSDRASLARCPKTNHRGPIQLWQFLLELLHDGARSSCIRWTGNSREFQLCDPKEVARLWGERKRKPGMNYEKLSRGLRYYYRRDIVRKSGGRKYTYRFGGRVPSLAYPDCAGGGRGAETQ
Conditions: protein: recombinant; tags: N-terminal GST; dsDNA, one strand shown. Summed up: as §1

For a further test, the target named is T11, ELF3 (Homo sapiens, UniProt P78545 1-371).
T11 sequence: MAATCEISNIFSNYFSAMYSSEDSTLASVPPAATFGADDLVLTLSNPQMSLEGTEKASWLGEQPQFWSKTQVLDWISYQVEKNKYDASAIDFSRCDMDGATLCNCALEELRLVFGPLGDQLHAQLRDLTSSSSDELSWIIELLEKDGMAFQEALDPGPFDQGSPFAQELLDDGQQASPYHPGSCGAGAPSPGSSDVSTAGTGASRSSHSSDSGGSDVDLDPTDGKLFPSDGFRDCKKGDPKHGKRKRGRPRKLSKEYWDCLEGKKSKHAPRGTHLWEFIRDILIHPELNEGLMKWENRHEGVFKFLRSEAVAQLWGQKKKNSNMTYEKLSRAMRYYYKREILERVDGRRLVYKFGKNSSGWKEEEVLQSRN
As to conditions: protein: recombinant; tags: N-terminal GST; dsDNA, one strand shown. Summed up:
as §1

The next test concerns the target CRX (Homo sapiens, UniProt O43186 1-299). As to conditions: protein: recombinant; tags: N-terminal GST; dsDNA, one strand shown. An outline of the steps: as §1
The target of another test is ETV1 (Homo sapiens, UniProt P50549 1-477). Conditions: protein: recombinant; tags: N-terminal GST; dsDNA, one strand shown. An outline of the steps:
as §1

Chain of ETV1 (P50549 whole entry): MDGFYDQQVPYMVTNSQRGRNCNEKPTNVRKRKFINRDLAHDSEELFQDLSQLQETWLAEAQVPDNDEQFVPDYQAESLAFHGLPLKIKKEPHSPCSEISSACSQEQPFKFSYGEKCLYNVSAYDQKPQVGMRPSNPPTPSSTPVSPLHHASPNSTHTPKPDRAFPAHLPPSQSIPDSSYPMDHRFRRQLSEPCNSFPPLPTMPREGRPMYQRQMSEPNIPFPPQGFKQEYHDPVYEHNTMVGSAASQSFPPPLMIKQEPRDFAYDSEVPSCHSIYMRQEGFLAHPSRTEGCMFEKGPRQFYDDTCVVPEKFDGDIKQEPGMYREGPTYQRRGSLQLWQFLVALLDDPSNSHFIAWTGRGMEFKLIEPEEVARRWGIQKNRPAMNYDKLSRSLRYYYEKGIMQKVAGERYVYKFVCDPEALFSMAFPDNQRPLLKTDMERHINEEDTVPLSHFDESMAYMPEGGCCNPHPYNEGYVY
Chain of SPIB (Q01892 whole entry): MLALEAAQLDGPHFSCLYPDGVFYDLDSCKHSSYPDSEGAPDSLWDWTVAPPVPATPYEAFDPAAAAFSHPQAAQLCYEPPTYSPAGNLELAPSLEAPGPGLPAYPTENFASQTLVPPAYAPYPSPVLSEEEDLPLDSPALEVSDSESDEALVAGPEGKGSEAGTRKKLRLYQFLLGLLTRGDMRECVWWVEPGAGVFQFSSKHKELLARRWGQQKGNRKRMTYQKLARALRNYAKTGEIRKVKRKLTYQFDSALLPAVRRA
Chain of CRX (O43186 whole entry): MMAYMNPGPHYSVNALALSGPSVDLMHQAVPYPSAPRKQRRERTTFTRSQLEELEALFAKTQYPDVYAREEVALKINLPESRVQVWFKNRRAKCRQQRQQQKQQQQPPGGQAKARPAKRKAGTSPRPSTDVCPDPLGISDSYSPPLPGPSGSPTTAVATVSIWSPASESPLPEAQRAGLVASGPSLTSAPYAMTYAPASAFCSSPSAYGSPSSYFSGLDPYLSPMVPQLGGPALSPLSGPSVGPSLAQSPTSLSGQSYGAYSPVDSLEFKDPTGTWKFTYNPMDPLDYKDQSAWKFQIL
Chain of ETV5 (P41161 whole entry): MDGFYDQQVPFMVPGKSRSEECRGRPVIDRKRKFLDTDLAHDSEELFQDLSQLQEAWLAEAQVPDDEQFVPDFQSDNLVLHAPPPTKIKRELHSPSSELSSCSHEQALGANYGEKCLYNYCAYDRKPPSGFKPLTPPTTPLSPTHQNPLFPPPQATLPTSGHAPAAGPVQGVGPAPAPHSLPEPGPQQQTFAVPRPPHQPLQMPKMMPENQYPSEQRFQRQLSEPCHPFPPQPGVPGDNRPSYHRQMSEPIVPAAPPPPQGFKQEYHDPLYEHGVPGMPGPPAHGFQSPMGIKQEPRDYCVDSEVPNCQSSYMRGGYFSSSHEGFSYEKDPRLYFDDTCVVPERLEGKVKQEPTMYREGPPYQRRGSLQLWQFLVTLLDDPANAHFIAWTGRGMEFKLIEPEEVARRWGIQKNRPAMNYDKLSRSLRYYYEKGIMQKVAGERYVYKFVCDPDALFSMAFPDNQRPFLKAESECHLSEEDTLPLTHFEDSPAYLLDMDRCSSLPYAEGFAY
Chain of ELF4 (Q99607 whole entry): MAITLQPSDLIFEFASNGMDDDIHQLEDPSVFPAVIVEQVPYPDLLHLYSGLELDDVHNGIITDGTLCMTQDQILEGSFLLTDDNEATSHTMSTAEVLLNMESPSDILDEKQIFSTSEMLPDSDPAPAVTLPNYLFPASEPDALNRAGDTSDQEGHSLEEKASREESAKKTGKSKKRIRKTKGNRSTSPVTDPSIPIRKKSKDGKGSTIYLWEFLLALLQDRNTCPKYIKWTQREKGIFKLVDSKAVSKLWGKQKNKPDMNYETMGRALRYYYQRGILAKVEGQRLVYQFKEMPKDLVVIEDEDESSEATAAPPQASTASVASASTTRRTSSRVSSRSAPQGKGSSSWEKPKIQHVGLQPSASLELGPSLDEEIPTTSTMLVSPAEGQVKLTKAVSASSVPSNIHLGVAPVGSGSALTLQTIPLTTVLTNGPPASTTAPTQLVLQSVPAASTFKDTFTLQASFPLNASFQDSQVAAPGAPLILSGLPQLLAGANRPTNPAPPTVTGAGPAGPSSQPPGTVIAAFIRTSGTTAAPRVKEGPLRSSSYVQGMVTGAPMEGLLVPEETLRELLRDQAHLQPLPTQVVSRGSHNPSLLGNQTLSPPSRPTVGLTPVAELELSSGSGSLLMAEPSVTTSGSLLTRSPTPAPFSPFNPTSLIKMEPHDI

In the case of CCTGAA, the binding signal with FLI1 was 1.35 fold enrichment (6-mer frequency, TF over GST control); with ELK1, 1.39 fold enrichment (6-mer frequency, TF over GST control); with GABPA, 1.39 fold enrichment (6-mer frequency, TF over GST control); in the test with ERG, 1.41 fold enrichment (6-mer frequency, TF over GST control); in the test with ELF1 it was 1.35 fold enrichment (6-mer frequency, TF over GST control); in the test with EHF, 1.33 fold enrichment (6-mer frequency, TF over GST control). Further, the binding signal is 1.35 fold enrichment (6-mer frequency, TF over GST control) in the test with SPI1; 1.42 fold enrichment (6-mer frequency, TF over GST control) with SPIB; 1.32 fold enrichment (6-mer frequency, TF over GST control) in the test with ELK3; 1.4 fold enrichment (6-mer frequency, TF over GST control) in the test with FEV; 1.38 fold enrichment (6-mer frequency, TF over GST control) in the test with ETV5; 1.54 fold enrichment (6-mer frequency, TF over GST control) with HSF1. The binding signal with SPIC is 1.28 fold enrichment (6-mer frequency, TF over GST control); in the test with ELF4, 1.31 fold enrichment (6-mer frequency, TF over GST control); with ELK4 it was 1.41 fold enrichment (6-mer frequency, TF over GST control); with ETV2, 1.47 fold enrichment (6-mer frequency, TF over GST control); in the test with ELF3 it was 1.21 fold enrichment (6-mer frequency, TF over GST control); in the test with CRX, 1.22 fold enrichment (6-mer frequency, TF over GST control). In addition, the binding signal with ETV1 is 1.38 fold enrichment (6-mer frequency, TF over GST control).
